{"source": "PubChem BioAssay AID1508600", "about": "(Functional Genomics Laboratory (NCATS/FGL), 2020)", "note": "Hit rate of the full screen: of about 53,000 sequences, about 3,700 (7%) were called active.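 Rule for the calls: active = gene knockdowns whose robust z-score for IL-1 alpha signal is at least 2 or at most -2, so actives lie on both sides; inactive = the rest.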 Many of the other results were omitted from the sample, so actives are more common in it than they were.", "data": [{"experiment": "Components of the Cytosolic LPS Sensing Pathway: Gene Identification via Genome-wide siRNA Screen;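 note: robust z of the log signal after scaling to non-targeting control siRNA wells of the plate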", "conditions": "RAW264.7 macrophages, IL-1a HTRF, actives lie on both sides, screened at 100 nM (by protocol), cells primed 5 h with Pam3CSK4 first", "procedure,_shortened": "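RAW264.7; siRNA 100 nM final, RNAiMAX, 48h 37 degrees C; Pam3CSK4 5 h; LipidA + TransIT-TKO 24 h; IL-1a HTRF; CellTiter-Glo viability; robust z vs negative-control median.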", "values": [{"sequence": "GGCAGAUUCUAAAUAUAGCTT against Itga9", "z-score": "-0.52 (inactive)"}, {"sequence": "GGAUACACACAGAGAAUAUTT against Arhgef10l", "z-score": "0.161 (inactive)"}, {"sequence": "CCCAGGGAGAAUUGACUUGTT against Sertad1", "z-score": "0.0114 (inactive)"}, {"sequence": "GGAACACAUUGGGUAUGCCTT against Sac3d1", "z-score": "-0.575 (inactive)"}, {"sequence": "GGCAAGGACUCCAAGGACATT against Wdr45", "z-score": "-1.31 (inactive)"}, {"sequence": "GCAUACCUAGGAAAAAACUTT against Ednra", "z-score": "0.524 (inactive)"}, {"sequence": "GGGACUCGAGUUUCAUCUATT against Casc1", "z-score": "0.768 (inactive)"}, {"sequence": "GGACUUCUUACUGGAAUCATT against Slc5a12", "z-score": "0.944 (inactive)"}, {"sequence": "CCUCCAUUGAUACUCAAGUTT against Pycr1", "z-score": "0.0219 (inactive)"}, {"sequence": "GGAGUGUUGGGAGCAGGAATT against Tnni1", "z-score": "2.71 (active)"}, {"sequence": "GGUACCUAUGCCAGUUUUGTT against Aqp12", "z-score": "2.89 (active)"}, {"sequence": "CCCUAUAAGCAACUUAUGCTT against Tor1aip1", "z-score": "-0.115 (inactive)"}, {"sequence": "GGUCACAGUUGGCAAAGAUTT against Myh11", "z-score": "-0.521 (inactive)"}, {"sequence": "GGGUGAAGGUGAAUAUUUATT against Esm1", "z-score": "-1.12 (inactive)"}, {"sequence": "GGAAGGACAGACAGACAAGTT against Pxt1", "z-score": "0.165 (inactive)"}, {"sequence": "GGCUGAGUUAUUUGUGACATT against Syt13", "z-score": "-1.41 (inactive)"}, {"sequence": "CCCACCACAAGCUAAUACATT against Ubac1", "z-score": "-0.0826 (inactive)"}, {"sequence": "GGAAAACAAGAAAGAUGAATT against Snupn", "z-score": "-1.05 (inactive)"}, {"sequence": "GGUCUAAUACUCAAUAGACTT against Tmem200a", "z-score": "0.0917 (inactive)"}, {"sequence": "GGUGAAGAAAGUCAAGAAGTT against Spi1", "z-score": "-2.46 (active)"}, {"sequence": "CCAUUAAUAAAGCGUGGGUTT against Cacybp", "z-score": "0.562 (inactive)"}, {"sequence": "GCAACACGGCGGAAUAAAGTT against Washc1", "z-score": "-0.336 (inactive)"}, {"sequence": "GGAGUUUGUGAAUAAAUGUTT against Map2k2", "z-score": "0.177 (inactive)"}, {"sequence": "GCCAAAGUAGUUGAACCUUTT against Cibar1", "z-score": "-0.48 (inactive)"}, {"sequence": "GGCCUAAUGAAUUUGGUCATT against Ubxn7", "z-score": "0.93 (inactive)"}, {"sequence": "GCUUCUGUGGGCAACAGUUTT against Cryba1", "z-score": "0.0577 (inactive)"}, {"sequence": "GGACAAACAGCUUCAAGAUTT against Psmd2", "z-score": "-2.26 (active)"}, {"sequence": "GGACUUCACUUUUCUAUGATT against Tmem64", "z-score": "1.47 (inactive)"}, {"sequence": "GGAGAUUUUCCAGAGGCUGTT against Josd1", "z-score": "-2.24 (active)"}, {"sequence": "GCAUCGCAUUUAAAUAGAATT against 4833408A19Rik", "z-score": "0.965 (inactive)"}, {"sequence": "GGGUGCAUUUGAGAAGAUCTT against Casd1", "z-score": "4.11 (active)"}, {"sequence": "GCGCAAUACGUGGGUUUGUTT against Shisal2b", "z-score": "0.254 (inactive)"}, {"sequence": "CCAGUUGAGUCACUUACUGTT against Borcs7", "z-score": "0.667 (inactive)"}, {"sequence": "GGCAGUCAGCUAAUGCUUATT against Pros1", "z-score": "-0.372 (inactive)"}, {"sequence": "GGCAGCCUGAACAUCAAUGTT against S100a13", "z-score": "1.47 (inactive)"}, {"sequence": "GAUACCAAGCUAAAAGAUCTT against Ear10", "z-score": "0.0579 (inactive)"}, {"sequence": "GGAGAAGCUCUUAAAGAAATT against Traf3ip3", "z-score": "0.959 (inactive)"}, {"sequence": "CGAAUGUCCUGGAAGCAAATT against Olfr142", "z-score": "-0.0904 (inactive)"}, {"sequence": "CGCAGUAGCGAAGAAUUACTT against Sel1l3", "z-score": "2.46 (active)"}, {"sequence": "GGACAUCUGGUUAUGAAUGTT against B3galt6", "z-score": "-0.111 (inactive)"}, {"sequence": "CGAGCUUCGGAGGAAGUGATT against Zc3hav1l", "z-score": "-0.743 (inactive)"}, {"sequence": "GCGGGAACCAUUUUUGUGATT against Cdh11", "z-score": "-1.18 (inactive)"}, {"sequence": "GGUAGAAGUGAAAAAGAUATT against Bhmt", "z-score": "-0.386 (inactive)"}, {"sequence": "GGGAUAAAGAGAGACCCAATT against Flywch1", "z-score": "0.889 (inactive)"}, {"sequence": "GGGUACGUUCAAGUGCUUCTT against Agtpbp1", "z-score": "1.74 (inactive)"}, {"sequence": "GGAGCAUGUCUUUAAGAAGTT against Stac", "z-score": "-1.15 (inactive)"}, {"sequence": "GAAGACCAAGCUUUGUACUTT against Olfr339", "z-score": "2.28 (active)"}, {"sequence": "GGUGCUAUUCAUCUGCACGTT against Lonp1", "z-score": "-1.09 (inactive)"}, {"sequence": "GGCAUGAGGGCAAAUGAAATT against 4933434M16Rik", "z-score": "-0.707 (inactive)"}, {"sequence": "CUAUGUGGUCACAAUAGAGTT against Olfr1360", "z-score": "0.411 (inactive)"}, {"sequence": "GCUUGAAUAUGAGAACGAATT against Deup1", "z-score": "-0.451 (inactive)"}, {"sequence": "CCUAGAGCUUUUCAGAAUATT against Rsl1d1", "z-score": "0.4 (inactive)"}, {"sequence": "GGUGGUAGAACUGUUAAAATT against Klc2", "z-score": "0.311 (inactive)"}, {"sequence": "GCACGAAGAACCACACAAGTT against Sp110", "z-score": "2.37 (active)"}, {"sequence": "GGAGGAGAAGAAGAAGGCCTT against Unc119b", "z-score": "0.28 (inactive)"}, {"sequence": "GGUUCACAAUGGAUUAUGATT against Lrrc25", "z-score": "-1.68 (inactive)"}, {"sequence": "GGCCAUAUGUCAAGAAGUUTT against Svs4", "z-score": "-1.24 (inactive)"}, {"sequence": "GGGUCUGCUACAUCUUCGGTT against Ino80e", "z-score": "2.27 (active)"}, {"sequence": "GCAGAUAAUUUUAACCCUCTT against Inpp5b", "z-score": "0.641 (inactive)"}, {"sequence": "CCUAUAGCAGUGGUUUUCATT against Ece2", "z-score": "2.22 (active)"}, {"sequence": "CCACACGUUCCAUUUCUCGTT against Hilpda", "z-score": "-2.65 (active)"}, {"sequence": "GGCCUACGACAAAUCCAAATT against Csrp2", "z-score": "1.14 (inactive)"}, {"sequence": "CCAUGACUACAACACAUACTT against Ndufv3", "z-score": "-3.07 (active)"}, {"sequence": "GCUCAAAUGUUCUAAAAGCTT against Acmsd", "z-score": "-0.332 (inactive)"}, {"sequence": "CCAGCAAUGUACCAGUUCATT against Micos13", "z-score": "-2.02 (active)"}, {"sequence": "GGUAAAGCCUUUCAGGAAGTT against Tmem80", "z-score": "-0.946 (inactive)"}, {"sequence": "GGAGAAACCAGGAUCUAUUTT against Rnf14", "z-score": "2.22 (active)"}, {"sequence": "GGAGAACUUAAAGCACAAUTT against Plxnb1", "z-score": "0.179 (inactive)"}, {"sequence": "CGGGCAAUGUCAGAUUGUGTT against Vmn1r75", "z-score": "1.41 (inactive)"}]}]}
